A number with no mark means an inactive call. No rule for the calls is given here.

The results in this text go back to PMC13494018.

The target in this assay is CD276, Q5ZPR3.
Sequence of CD276, Q5ZPR3 (Q5ZPR3 whole entry): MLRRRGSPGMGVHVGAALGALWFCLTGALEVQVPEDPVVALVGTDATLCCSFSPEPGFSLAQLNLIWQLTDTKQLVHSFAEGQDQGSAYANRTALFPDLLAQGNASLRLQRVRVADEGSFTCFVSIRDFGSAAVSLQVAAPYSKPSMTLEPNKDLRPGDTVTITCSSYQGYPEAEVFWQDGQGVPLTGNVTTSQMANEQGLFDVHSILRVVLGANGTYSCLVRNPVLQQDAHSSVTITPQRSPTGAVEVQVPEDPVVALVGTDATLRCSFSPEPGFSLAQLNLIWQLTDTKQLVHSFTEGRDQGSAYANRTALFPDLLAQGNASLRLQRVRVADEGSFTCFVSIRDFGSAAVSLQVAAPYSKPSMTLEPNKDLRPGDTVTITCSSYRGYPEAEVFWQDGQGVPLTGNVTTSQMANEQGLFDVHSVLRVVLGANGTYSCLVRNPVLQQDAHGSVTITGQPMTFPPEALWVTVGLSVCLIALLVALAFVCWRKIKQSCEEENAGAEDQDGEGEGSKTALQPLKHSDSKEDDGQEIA

B1: d1r6_design_ppi_647_dldesign_0_cycle0_af2pred (protein)
chain: SKAELLAYKALAAAAKNALEQVKTGEEAEKAVESLKKMAEALGDEETAKLAEEALKAIKKSKEEGEKKLEEAKKYAEKKAKEAA
As to B1, the “binding in a display sort” value is “not found”.

B2: d1r6_design_ppi_725_dldesign_0_cycle0_af2pred (protein)
chain: AELAATHMAGVEALNRARAAAVALVALDPARGAAWLAEADELGRRLNEAAADASRAEELKRITEELEKLAERIAAERDAAAA
As for B2, the “binding in a display sort” value is “not found”.

B3: d1r7_design_ppi_252_dldesign_0_cycle1_af2pred (protein)
chain: VKEEAVALAKEAAALAREAAELLAPDPLLAAQAQRLAERAEELAERAKAASEEEAKELLEEARVLLAQAELLLTIARQR
For the molecule B3, the “binding in a display sort” value was “not found”.

B4: d1r7_design_ppi_446_dldesign_0_cycle1_af2pred (protein)
chain: GEAARNAEEIFADSRERARALAAEYRASGDPADLAIAAELEEALARAEEEGPAGGVRLIILTDGILQARAAAAA
Consider B4, for which the “binding in a display sort” value is “not found”.

B5: d1r7_design_ppi_241_dldesign_0_cycle0_af2pred (protein)
chain: SELEARGERIKREAEELRRRAEASTDAEEALAYATELVALAAEAAALGDSEAASVAVRAAAAAHAHAQALRA
Regarding B5, the “binding in a display sort” value is “not found”.

B6: d1r6_design_ppi_17_dldesign_0_cycle0_af2pred (protein)
chain: MDFAASAQAAQRDAERLAERGIASGDAADLRRATEAVEQLLEIVQGLAAQGAAEAGEQLQAAVERTRAALERTRAAAAAAEAAAA
Turning to B6, the “binding in a display sort” value is “not found”.

B7: d1r6_design_ppi_265_dldesign_0_cycle1_af2pred (protein)
chain: AAAQARALGAVAKQAVLDGKFDEAKQLIEGLVNLAQADPAAAPQAAKEMKEIAKAAEEKAKADPANAAKYKALAKVAAAAAKEAEKAA
As to B7, the “binding in a display sort” value is “not found”.

B8: d1r6_design_ppi_81_dldesign_0_cycle1_af2pred (protein)
chain: AATQQILITAAVMLEERLDELGRAAEVAAMALLYGAAFGSLEKAREKLEELAATLSAEEAARARATFDEAVAAAQAAA
Turning to B8, the “binding in a display sort” value was “not found”.

B9: d1r7_design_ppi_147_dldesign_0_cycle1_af2pred (protein)
chain: AAAAAKATAKQIAAIAEEAIAKVKAATPEEAKKIAAEANQQIRALAAAAAAAHPEVAAAVAAAATAAIQRVLSTAIEVVSA
For the molecule B9, the “binding in a display sort” value is “not found”.

B10: d1r6_design_ppi_906_dldesign_0_cycle0_af2pred (protein)
chain: AAAAQAEVTIKMGEAVIKQGEEWIEHPEYAEHAAKLLEAVADIAKATAKAAAAADAELAKKVEETRKKLEEVREKAKAVAEA
Take B10: the “binding in a display sort” value is “not found”.

B11: d1r7_design_ppi_24_dldesign_0_cycle0_af2pred (protein)
chain: SELGAILDRASEVSKRAVEVEKKAKEKGLEEALELAREALKEVQAALSLIAKGGDLADAQAKLEEGEKLLEEAEKKLKEE
For the molecule B11, the “binding in a display sort” value was “not found”.

B12: d1r7_design_ppi_71_dldesign_0_cycle1_af2pred (protein)
chain: DYAAQQLALTTRAQEVAERAKKAGKELGNPEEAKKIQQLASLAQALAINPATFPQAEKKLEEAEKRAKKLEKKAKE
Consider B12, for which the “binding in a display sort” value was “not found”.

B13: d1r6_design_ppi_905_dldesign_0_cycle0_af2pred (protein)
chain: AAVEAAQEEALRALEEARALAREVLAADPERAARVAARIEEAAELVRDGEKINEGLALLVELAAESPAEVKPALMRAAALAGRAYVLR
As to B13, the “binding in a display sort” value was “not found”.

B14: d1r7_design_ppi_302_dldesign_0_cycle1_af2pred (protein)
chain: SPVAAQAEALRDAAVAVAKTGNPEAAAAAAHAAVAQMNRLALAHPEENATASSEAVATLEEVDRLRAAQRAAAG
Take B14: the “binding in a display sort” value was “not found”.

B15: d1r7_design_ppi_74_dldesign_0_cycle1_af2pred (protein)
chain: AKEKAEELYKKFSEEINKSLALLGKAGLAAVEDPAKGAELFKKAKAELEEAKKYAKKLEELDPELGKKAKAELKKVQDLYDGTYKANV
As to B15, the “binding in a display sort” value is “not found”.

B16: d1r6_design_ppi_480_dldesign_0_cycle1_af2pred (protein)
chain: AAETQQAADIIIANAEHAKRLAKENPEAGEKLVEVLEESAKWVEAKDPEAGAKAKKAVEEAKKVAEAVKAAREAAKALA
Take B16: the “binding in a display sort” value was “not found”.

B17: d1r7_design_ppi_3_dldesign_0_cycle1_af2pred (protein)
chain: AAEAAALYEATRAAAEALARVDPALAAEAARLRGQALRYYSLTFVDPAAGRAGVAAVLAEAKRLLAAARARA
Take B17: the “binding in a display sort” value is “not found”.

B18: d1r7_design_ppi_304_dldesign_0_cycle0_af2pred (protein)
chain: AAEAAAAAAATARASAAMAAFARRRLEEGAAAGPEALARAVAELEALAAHADPAIGAALRAALAATLAALAAAA
For the molecule B18, the “binding in a display sort” value was “not found”.

B19: d1r6_design_ppi_106_dldesign_0_cycle0_af2pred (protein)
chain: AAISRAMYHHALGLADAANREAHLAAAAALRAALSPEDAARAEAQIAKIEAAAAANQAAAAAARAARAAAA
Take B19: the “binding in a display sort” value was “not found”.

B20: d1r7_design_ppi_396_dldesign_0_cycle0_af2pred (protein)
chain: SSPVEQAMKVIEKYMKELAKVVGQEKADAAKNLLFGALAKGVHAGVEAAKAELQAAAKEIQKEIKDPEAQKIIQEATKEAIKELE
For the molecule B20, the “binding in a display sort” value was “not found”.

B21: d1r7_design_ppi_77_dldesign_0_cycle1_af2pred (protein)
chain: SAVEDAANAIWEAAKAMAKAVPEAAATVDKLAREAVRALMLGDYEKAAKIVKEMAKAVAKADPKAAKKAEELAKKTVAKIKAA
B21: the “binding in a display sort” value is “not found”.

B22: d1r6_design_ppi_780_dldesign_0_cycle1_af2pred (protein)
chain: NAAATRAFSLAVARQAEETAKQVAGVDPELAKKLKELAKEVRKLAADPATHLQAVEATIEALKAIGEANKKLA
As to B22, the “binding in a display sort” value was “not found”.

B23: d1r6_design_ppi_671_dldesign_0_cycle1_af2pred (protein)
chain: AVEEALKKAEEAAKELEKVAKELGDKEAKEKAKQVKSLIEFAKVAAEAGDEKTALHAAKQAKELAEKALKEAKAKLEAKKAEEEKLKK
For B23, the “binding in a display sort” value is “not found”.

B24: d1r6_design_ppi_2_dldesign_0_cycle1_af2pred (protein)
chain: EQYFTDRDIAAAEAAAAKYAALAADPEARAYAARFREAAALIRDPATRAEGIDLLAATEAAAAAHAKALAA
On to B24, for which the “binding in a display sort” value is “not found”.

B25: d1r7_design_ppi_393_dldesign_0_cycle1_af2pred (protein)
chain: EKLHPQAVAALKAQARNAAKLDPETMKKMAENVAKLVTLLSPAKAKEAEKVKELLLKAAEAKKKGAGEETLKALVEEAAKVIAE
In the case of B25, the “binding in a display sort” value was “not found”.

B26: d1r7_design_ppi_322_dldesign_0_cycle0_af2pred (protein)
chain: MTLEDLKRAAKAYLHGLANLAAGLGLEELAKKLREAAANVDDAKALKEGAELAKELAALSTPEAAEFAKLAAEVAKAAAKAVEAA
For the molecule B26, the “binding in a display sort” value was “not found”.

B27: d1r7_design_ppi_29_dldesign_0_cycle1_af2pred (protein)
chain: SAATAVALAQAAITFGRSALAAAERAPPERGAKILEAAAEILTAAAAQAPALAAETQALAAEARERAAELAAAAAA
On to B27, for which the “binding in a display sort” value was “not found”.

B28: d1r7_design_ppi_270_dldesign_0_cycle1_af2pred (protein)
chain: SMEKALEYLEKAKKSLEEGDKAKAAGDKARALGYYQLAAAYAKSAAHLAKDNPELAKEAKELEKEAKAKLAEVRAA
Take B28: the “binding in a display sort” value is “not found”.

B29: d1r6_design_ppi_754_dldesign_0_cycle1_af2pred (protein)
chain: GKEEELLKKAKEYFEEAEKYIKELEEVAAKAGPAAKGLVTFTKNYFERLKAKAEKATPEEALKLAKEAYDFAKDALEAAKTTLAALE
In the case of B29, the “binding in a display sort” value is “not found”.

B30: d1r7_design_ppi_351_dldesign_0_cycle0_af2pred (protein)
chain: EELEEKKKKAIELLKKAKEKAEKIGDTAVAAAAENAIKAIEAGNLEAAISNARLAKAIAAEDPALKEAAELAKKALEELEEAKKLAEA
Turning to B30, the “binding in a display sort” value was “not found”.

B31: d1r6_design_ppi_106_dldesign_0_cycle1_af2pred (protein)
chain: DLISKAVYYYALGIADPANAAEYKAKAQAEIDKLSPEEAAKAKAELEKVTKSQEELAAKSAERAAARAAAA
On to B31, for which the “binding in a display sort” value was “not found”.

B32: d1r7_design_ppi_420_dldesign_0_cycle1_af2pred (protein)
chain: MTKAEVVAEAIAVAKEAAKIAKANKESPEVQELQKKALDLAFKALASNDAAEAQKYAEKAKEVKKELEKKAKEL
Take B32: the “binding in a display sort” value was “not found”.

B33: d1r6_design_ppi_612_dldesign_0_cycle1_af2pred (protein)
chain: GAALEEQAKKIAEEAIEKIKKGAETGSLSPEEILALASKTVAQLSAIAIASKGGVAAGAGAVEVQKVAAEAL
As for B33, the “binding in a display sort” value is “not found”.

B34: d1r6_design_ppi_250_dldesign_0_cycle0_af2pred (protein)
chain: SAALAAARGAILQAALSLGVERAREAFARVEASDPAEAAALAEALAAEAAARDPAIGARAAAGAAALRAA
For the molecule B34, the “binding in a display sort” value is “not found”.

B35: d1r6_design_ppi_166_dldesign_0_cycle0_af2pred (protein)
chain: SAVAADGAAALAVAADLMAAGKEYAAAGDLANAARAYQSARALAATMAAAAAAAGDAATAAALAAAAAAAAAAEAEVKA
For the molecule B35, the “binding in a display sort” value is “not found”.

B36: d1r7_design_ppi_300_dldesign_0_cycle0_af2pred (protein)
chain: MQVMLDAGEYLAKALKATGLEEAKEMAEEVLKAMKEAASLSPEEAESILGELMRKTIAKTGVVGAQAAALAYAHLAELKAA
With B36, the “binding in a display sort” value is “not found”.

B37: d1r6_design_ppi_627_dldesign_0_cycle1_af2pred (protein)
chain: DEVQREIRERVERGRETAKRAAQHPATAPIAAAIRATAERAEAASSDPERALNYAQMTDVAIANGELALAQVAA
For B37, the “binding in a display sort” value was “not found”.

B38: d1r7_design_ppi_290_dldesign_0_cycle0_af2pred (protein)
chain: SAEAAEAEAAAARELAREMYALTPEEAAERMTALFLESPGRALRAATELVRAEGPAALPLAQAWLRAGVAAAQAA
As to B38, the “binding in a display sort” value is “not found”.
